# Measurements: the supplement of paper PMC8728848
# Shown is part of a subset that was picked to be rich in the strongest signals.
# B1: SRS2 (Toxoplasma gondii), O15695 (protein)
# chain: MATRASLARQKTGAACLAVLTASPSVVAAKPWKRWVGVSVILASAFAVGVSAGPPYRYEPEKFTCRPKKGILSQWVSLLYQVQHNITFACEEATPVPTTLISEEHGLMVCAENMTPEECEANPAPLSAFLPGATKEWVTGDSVLTGLKISVPESQYPANAKSFRVGCRHNTKTGNTCMLTIHVEPRDPAVERQEARCSYTENSTLPKIFVTKDSNTMTLACGPHGAPMPESYTENYCSTPDTCDEKPFTSVIPGYLSKWFFGDPKSPLGARVRIPPEQIPSSPQINYFGCTGPTEGEGPKYNCTVPVPLGGGDPSEGSRPGGGSGGGKRGGGQGGGGSLAGFDFRQGSARHSLPSRMALSASALLAMTALAY
# Experiments:
# Test in all cases: glycan array binding signal (z-score within array); higher = stronger binding
# Conditions in all cases: glycan notation: IUPAC condensed, linker removed
# Fuc(a1-2)Gal = target: Fuc(a1-2)Gal
# Outline: (§1)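 The Consortium for Functional Glycomics database supplied 3228 glycan arrays, of which those lacking an available protein sequence were dropped. The binding signal, a within-array Z-score, was averaged across arrays of the same protein sequence and across linkers. Negative scores can be read as non-binding.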
# [1] = target: Fuc(a1-2)Gal(b1-3)GalNAc(b1-3)Gal(a1-4)Gal(b1-4)Glc
# Outline: as §1
# Fuc(a1-2)Gal(b1-4)Glc6S = target: Fuc(a1-2)Gal(b1-4)Glc6S
# Outline: as §1
# [2] = target: Fuc(a1-2)Gal(b1-4)GlcNAc(b1-3)Gal(b1-4)GlcNAc
# Outline: as §1
# [3] = target: Fuc(a1-2)Gal(b1-4)GlcNAc6S
# Outline: as §1
# [4] = target: Fuc(a1-2)[GalNAc(a1-3)]Gal(b1-3)GlcNAc(b1-2)Man(a1-3)[Fuc(a1-2)[GalNAc(a1-3)]Gal(b1-3)GlcNAc(b1-2)Man(a1-6)]Man(b1-4)GlcNAc(b1-4)GlcNAc
# Outline: as §1
# [5] = target: Fuc(a1-2)[GalNAc(a1-3)]Gal(b1-4)GlcNAc(b1-3)Gal(b1-4)GlcNAc(b1-3)Gal(b1-4)GlcNAc
# Outline: as §1
# Fuc(a1-3)GlcNAc = target: Fuc(a1-3)GlcNAc
# Outline: as §1
# Gal(a1-3)Gal(b1-4)Glc = target: Gal(a1-3)Gal(b1-4)Glc
# Outline: as §1
# Gal(a1-3)Gal(b1-4)GlcNAc = target: Gal(a1-3)Gal(b1-4)GlcNAc
# Outline: as §1
# Gal(a1-3)GalNAc = target: Gal(a1-3)GalNAc
# Outline: as §1
# [6] = target: Gal(b1-3)GalNAc(a1-3)[Fuc(a1-2)]Gal(b1-4)GlcNAc
# Outline: as §1
# Gal(b1-3)GlcNAc = target: Gal(b1-3)GlcNAc
# Outline: as §1
# [7] = target: Gal(b1-3)[Fuc(a1-4)]GlcNAc
# Outline: as §1
# [8] = target: Gal(b1-3)[Fuc(a1-4)]GlcNAc(b1-3)Gal(b1-4)GlcNAc
# Outline: as §1
# [9] = target: Gal(b1-4)GalNAc(b1-3)[Fuc(a1-2)]Gal(b1-4)GlcNAc
# Outline: as §1
# Gal(b1-4)Glc6S = target: Gal(b1-4)Glc6S
# Outline: as §1
# [10] = target: Gal(b1-4)GlcNAc(b1-2)Man(a1-3)[Gal(b1-4)GlcNAc(b1-2)Man(a1-6)]Man(b1-4)GlcNAc(b1-4)[Fuc(a1-6)]GlcNAc
# Outline: as §1
# [11] = target: Gal(b1-4)GlcNAc(b1-2)Man(a1-6)[GlcNAc(b1-2)Man(a1-3)]Man(b1-4)GlcNAc(b1-4)GlcNAc
# Outline: as §1
# [12] = target: Gal(b1-4)GlcNAc(b1-3)[Gal(b1-4)GlcNAc(b1-6)]GalNAc
# Outline: as §1
# [13] = target: Gal3S(b1-4)[Fuc(a1-3)]Glc6S
# Outline: as §1
# [14] = target: GalNAc(a1-3)GalNAc(a1-3)Gal(a1-4)Gal(b1-4)GlcNAc
# Outline: as §1
# [15] = target: GalNAc(b1-3)Gal(a1-4)Gal(b1-4)GlcNAc(b1-3)Gal(b1-4)Glc
# Outline: as §1
# [16] = target: GlcNAc(a1-4)Gal(b1-4)GalNAc
# Outline: as §1
# [17] = target: GlcNAc(a1-4)Gal(b1-4)GlcNAc(b1-3)Gal(b1-4)[Fuc(a1-3)]GlcNAc(b1-3)Gal(b1-4)[Fuc(a1-3)]GlcNAc
# Outline: as §1
# [18] = target: GlcNAc(b1-2)Man(a1-3)[GlcNAc(b1-2)Man(a1-6)]Man(b1-4)GlcNAc(b1-4)[Fuc(a1-6)]GlcNAc
# Outline: as §1
# GlcNAc3Prop(b1-4)GlcNAc = target: GlcNAc3Prop(b1-4)GlcNAc
# Outline: as §1
# [19] = target: Man(a1-2)Man(a1-6)[Man(a1-3)]Man(a1-6)[Man(a1-2)Man(a1-2)Man(a1-3)]Man
# Outline: as §1
# [20] = target: Neu5Ac(a2-3)Gal(b1-3)GlcNAc(b1-3)GalNAc
# Outline: as §1
# [21] = target: Neu5Ac(a2-3)Gal(b1-4)[Fuc(a1-3)]GlcNAc(b1-3)GalNAc
# Outline: as §1
# [22] = target: Neu5Ac(a2-6)Gal(b1-4)GlcNAc(b1-2)Man(a1-6)[Gal(b1-4)GlcNAc(b1-2)Man(a1-3)]Man(b1-4)GlcNAc(b1-4)GlcNAc
# Outline: as §1
# [23] = target: Neu5Ac(a2-6)Gal(b1-4)GlcNAc(b1-3)Gal(b1-4)[Fuc(a1-3)]GlcNAc(b1-3)Gal(b1-4)[Fuc(a1-3)]GlcNAc
# Outline: as §1
# [24] = target: Neu5Gc(a2-6)Gal(b1-4)GlcNAc
# Outline: as §1
binder,measurement,setting,value
B1,glycan array binding signal (z-score),Fuc(a1-2)Gal,0.535
same,glycan array binding signal (z-score),[1],0.231
same,glycan array binding signal (z-score),Fuc(a1-2)Gal(b1-4)Glc6S,0.222
same,glycan array binding signal (z-score),[2],0.699
same,glycan array binding signal (z-score),[3],0.345
same,glycan array binding signal (z-score),[4],-0.13
same,glycan array binding signal (z-score),[5],0.391
same,glycan array binding signal (z-score),Fuc(a1-3)GlcNAc,0.522
same,glycan array binding signal (z-score),Gal(a1-3)Gal(b1-4)Glc,-0.428
same,glycan array binding signal (z-score),Gal(a1-3)Gal(b1-4)GlcNAc,0.159
same,glycan array binding signal (z-score),Gal(a1-3)GalNAc,0.369
same,glycan array binding signal (z-score),[6],-0.437
same,glycan array binding signal (z-score),Gal(b1-3)GlcNAc,-0.506
same,glycan array binding signal (z-score),[7],-0.246
same,glycan array binding signal (z-score),[8],-0.495
same,glycan array binding signal (z-score),[9],-0.802
same,glycan array binding signal (z-score),Gal(b1-4)Glc6S,-0.35
same,glycan array binding signal (z-score),[10],1.54
same,glycan array binding signal (z-score),[11],1.51
same,glycan array binding signal (z-score),[12],6.82
same,glycan array binding signal (z-score),[13],2.13
same,glycan array binding signal (z-score),[14],0.55
same,glycan array binding signal (z-score),[15],-0.134
same,glycan array binding signal (z-score),[16],-0.448
same,glycan array binding signal (z-score),[17],2.07
same,glycan array binding signal (z-score),[18],14.3
same,glycan array binding signal (z-score),GlcNAc3Prop(b1-4)GlcNAc,0.829
same,glycan array binding signal (z-score),[19],0.304
same,glycan array binding signal (z-score),[20],1.3
same,glycan array binding signal (z-score),[21],1.72
same,glycan array binding signal (z-score),[22],-0.203
same,glycan array binding signal (z-score),[23],0.576
same,glycan array binding signal (z-score),[24],-0.03
